Values joined by “and” are separate entries in the source; they are usually repeats but may differ in a detail not shown here. Identical values can stand only once. The whole screen tested about 5,500 compounds, of which about 2,000 (36%) were called active. Roughly 18% stayed inconclusive and do not appear here. The list shows a part of the results. Values without a mark were called inactive. No stated cut-off is given here; in the data, active means normalized growth mostly below about 0.91 (no sharp cut-off); inconclusive means no clear call, values can overlap the other calls; inactive means mostly above about 0.92.
Experiment: chemical genetic growth profiling, strain panel (AID 1159580);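 further: tested at 20 µM; growth read once vehicle control cultures reached saturation at 30 °C; 1 = growth at the plate median or of vehicle wells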
Conditions: S. cerevisiae deletion strains, growth OD

COc1ccc2c(c1)OC[C@@H](Cc1ccc(OC)c(OC)c1)[C@@H]2O
normalized growth (locus YAL013W, strain DEP1, stronger effect = lower value): 1.01
normalized growth (locus YAL021C, strain ccr4, stronger effect = lower value): 0.999
normalized growth (locus YAL026C, strain drs2, stronger effect = lower value): 1
normalized growth (locus YAL030W, strain snc1, stronger effect = lower value): 0.994
normalized growth (locus YBL061C, strain skt5, stronger effect = lower value): 0.99
normalized growth (locus YBR009C, strain hhf1, stronger effect = lower value): 0.98
normalized growth (locus YBR021W, strain FUR4, stronger effect = lower value): 0.984
normalized growth (locus YBR023C, strain chs3, stronger effect = lower value): 0.998
normalized growth (locus YBR171W, strain sec66, stronger effect = lower value): 0.99
normalized growth (locus YBR229C, strain ROT2, stronger effect = lower value): 1
normalized growth (locus YBR231C, strain swc5, stronger effect = lower value): 1
normalized growth (locus YBR279W, strain paf1, stronger effect = lower value): 1
normalized growth (locus YCL011C, strain gbp2, stronger effect = lower value): 1
normalized growth (locus YCL016C, strain dcc1, stronger effect = lower value): 0.999
normalized growth (locus YCL029C, strain bik1, stronger effect = lower value): 0.988
normalized growth (locus YCL069W, strain vba3, stronger effect = lower value): 0.996
normalized growth (locus YCR088W, strain abp1, stronger effect = lower value): 0.983
normalized growth (locus YDL005C, strain med2, stronger effect = lower value): 0.975
normalized growth (locus YDL035C, strain GPR1, stronger effect = lower value): 0.99
normalized growth (locus YDL040C, strain nat1, stronger effect = lower value): 0.994
normalized growth (locus YDL074C, strain BRE1, stronger effect = lower value): 0.982
normalized growth (locus YDL101C, strain DUN1, stronger effect = lower value): 1.01
normalized growth (locus YDL134C, strain PPH21, stronger effect = lower value): 1
normalized growth (locus YDL185W, strain tfp1, stronger effect = lower value): 0.997
normalized growth (locus YDL192W, strain arf1, stronger effect = lower value): 0.988
normalized growth (locus YDR001C, strain nth1, stronger effect = lower value): 0.998
normalized growth (locus YDR069C, strain doa4, stronger effect = lower value): 0.996
normalized growth (locus YDR101C, strain arx1, stronger effect = lower value): 0.983
normalized growth (locus YDR137W, strain rgp1, stronger effect = lower value): 0.802 (active)
normalized growth (locus YDR150W, strain NUM1, stronger effect = lower value): 1
normalized growth (locus YDR159W, strain sac3, stronger effect = lower value): 0.94
normalized growth (locus YDR162C, strain NBP2, stronger effect = lower value): 0.999
normalized growth (locus YDR195W, strain ref2): 0.973
normalized growth (locus YDR297W, strain sur2, stronger effect = lower value): 0.985
normalized growth (locus YDR318W, strain mcm21, stronger effect = lower value): 0.96
normalized growth (locus YDR334W, strain swr1, stronger effect = lower value): 1.01
normalized growth (locus YDR335W, strain msn5, stronger effect = lower value): 1.01
normalized growth (locus YDR388W, stronger effect = lower value): 0.985
normalized growth (locus YDR392W, strain spt3, stronger effect = lower value): 0.91
normalized growth (locus YDR502C, strain sam2, stronger effect = lower value): 0.977
normalized growth (locus YEL003W, strain gim4, stronger effect = lower value): 1
normalized growth (locus YEL037C, strain rad23, stronger effect = lower value): 1.01
normalized growth (locus YEL061C, strain CIN8 (second series), stronger effect = lower value): 1
normalized growth (locus YEL061C, strain CIN8, stronger effect = lower value): 0.999
normalized growth (locus YER015W, strain faa2, stronger effect = lower value): 1
normalized growth (locus YER016W, strain bim1, stronger effect = lower value): 0.986
normalized growth (locus YER110C, stronger effect = lower value): 0.996
normalized growth (locus YER111C, strain swi4, stronger effect = lower value): 0.998
normalized growth (locus YER155C, strain BEM2 (second series), stronger effect = lower value): 0.99
normalized growth (locus YER155C, strain BEM2, stronger effect = lower value): 0.976
normalized growth (locus YER167W, strain BCK2, stronger effect = lower value): 0.958
normalized growth (locus YFR010W, strain ubp6, stronger effect = lower value): 0.998
normalized growth (locus YGL078C, strain dbp3, stronger effect = lower value): 0.996
normalized growth (locus YGL086W, strain mad1, stronger effect = lower value): 0.978
normalized growth (locus YGL167C, strain pmr1, stronger effect = lower value): 0.977
normalized growth (locus YGL173C, strain kem1, stronger effect = lower value): 1
normalized growth (locus YGL227W, strain vid30, stronger effect = lower value): 0.992
normalized growth (locus YGL240W, strain doc1, stronger effect = lower value): 1.02
normalized growth (locus YGL248W, strain PDE1, stronger effect = lower value): 0.996
normalized growth (locus YGL253W, strain hxk2, stronger effect = lower value): 1.02
normalized growth (locus YGR078C, strain PAC10, stronger effect = lower value): 1.01
normalized growth (locus YGR135W, strain pre9, stronger effect = lower value): 0.997
normalized growth (locus YGR229C, strain SMI1, stronger effect = lower value): 0.993
normalized growth (locus YGR252W, strain gcn5, stronger effect = lower value): 0.922
normalized growth (locus YHR013C, strain ard1, stronger effect = lower value): 0.966
normalized growth (locus YHR027C, strain rpn1, stronger effect = lower value): 1.02
normalized growth (locus YHR030C, strain SLT2, stronger effect = lower value): 0.995 and 1.01
normalized growth (locus YHR079C, strain IRE1 (second series), stronger effect = lower value): 0.981
normalized growth (locus YHR079C, strain IRE1, stronger effect = lower value): 1.01
normalized growth (locus YHR094C, strain hxt1, stronger effect = lower value): 0.989
normalized growth (locus YHR129C, strain ARP1, stronger effect = lower value): 0.993
normalized growth (locus YHR142W, strain chs7, stronger effect = lower value): 1.01
normalized growth (locus YHR200W, strain rpn10, stronger effect = lower value): 0.987
normalized growth (locus YIL066C, strain RNR3, stronger effect = lower value): 1
normalized growth (locus YIL073C, strain SPO22, stronger effect = lower value): 0.998
normalized growth (locus YIL125W, strain kgd1, stronger effect = lower value): 0.996
normalized growth (locus YIR030C, strain dcg1, stronger effect = lower value): 0.986
normalized growth (locus YJL092W, strain hpr5, stronger effect = lower value): 0.994
normalized growth (locus YJL095W, strain BCK1 (second series), stronger effect = lower value): 1
normalized growth (locus YJL095W, strain BCK1, stronger effect = lower value): 0.989 and 0.952
normalized growth (locus YJL115W, strain asf1, stronger effect = lower value): 1
normalized growth (locus YJL129C, strain trk1, stronger effect = lower value): 0.94
normalized growth (locus YJL134W, strain LCB3, stronger effect = lower value): 1
normalized growth (locus YJL154C, strain vps35, stronger effect = lower value): 1
normalized growth (locus YJL164C, strain tpk1, stronger effect = lower value): 0.99
normalized growth (locus YJL166W, strain qcr8, stronger effect = lower value): 1.01
normalized growth (locus YJL168C, strain set2, stronger effect = lower value): 0.99
normalized growth (locus YJL187C, strain SWE1 (second series), stronger effect = lower value): 1
normalized growth (locus YJL187C, strain SWE1, stronger effect = lower value): 0.998
normalized growth (locus YJR043C, strain POL32, stronger effect = lower value): 0.953
normalized growth (locus YJR066W, strain TOR1, stronger effect = lower value): 0.975
